This is a sample that favours compounds with a hit; in the whole collection about 2.9% have one here.
Rev-erbA mod: Rev-erb alpha (human) modulation | P20393 | Rev-erbα–FITC-DNA binding, fluorescence polarization, 90 min | activity, % at 10 µM | 0.79% of 370,000 active | AID 1259318;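 active = activity above about 14%, limit read from the data; passing the limit was not always enough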
SKN-1 inh: blocks SKN-1 activity in C. elegans; C. elegans VP596 Pgst-4::GFP/RFP ratio, acrylamide-induced, 24 h; inhibition, % at 21.8 µM; 0.49% of 360,000 active; AID 624304;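 active = interference check ratio from 0.5 to 1.5 plus GFP to RFP signal ratio inhibition reaching or exceeding a fixed threshold, cut at about 30% in these data, passing the limit was not always enough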
PG9 binder: binds the HIV-1 gp120 antibody PG9. TR-FRET gp120-PG9 antibody binding. inhibition, % at 6.7 µM. 0.43% of 360,000 active. AID 624416; in the data active = inhibition above about 8.5%
RAM network inh: yeast RAM network inhibition; S. cerevisiae dse1pr::URA3 reporter, 5-FOA growth OD615, 2 d; analog-sensitive cbk1-as2 kinase mutant strain; inhibition, % at 50 µM; 1.8% of 190,000 active; AID 868;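 active = inhibition above a set limit, 3 SD over mean compound inhibition, cut at about 8.4% in these data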;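 note: inhibition rescues growth on 5-FOA so higher OD means more RAM inhibition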
EP2 antag: blocks the human prostaglandin E2 receptor EP2 | inhibition, % at 25 µM | C6 glioma cells expressing human EP2, cAMP TR-FRET; cells stimulated with saturating PGE2 | 0.52% of 260,000 active;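 active = percent inhibition above 40 after rounding to a whole number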;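 note: rat C6 glioma host cells with rolipram phosphodiesterase inhibitor present; the protocol text gives 20 µM as final concentration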
Target sequence (P43116 whole entry, looked up): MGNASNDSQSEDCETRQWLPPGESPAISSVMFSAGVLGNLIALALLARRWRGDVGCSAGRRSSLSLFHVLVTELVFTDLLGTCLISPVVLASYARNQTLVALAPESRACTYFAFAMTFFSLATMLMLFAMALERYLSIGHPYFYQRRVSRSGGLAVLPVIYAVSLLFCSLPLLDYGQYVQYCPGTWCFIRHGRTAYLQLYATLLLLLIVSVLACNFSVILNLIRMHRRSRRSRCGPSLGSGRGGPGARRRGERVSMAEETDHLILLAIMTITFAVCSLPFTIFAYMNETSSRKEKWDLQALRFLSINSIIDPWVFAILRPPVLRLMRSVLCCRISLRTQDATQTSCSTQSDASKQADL
EP2 mod: EP2 receptor (human) modulation. induction, % at 25 µM. 0.83% of 260,000 active. EP2-expressing cells, cAMP HTRF FRET, PGE2 co-stimulation. P43116;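 active = compounds whose cAMP rise, as percent of the full-agonist control response, exceeds 60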;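 note: rat C6 glioma line stably carrying human EP2 under a CMV promoter; the protocol text gives 20 µM as final concentration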
Large screens that a line does not name were inactive.

CC(=O)SC(C[N+](=O)[O-])c1cn(C(C)=O)c2ccccc12 (configuration not stated)	EP2 antag 81
CCN(CC)c1ccc(/C=C2\SC(N)=NC2=O)cc1	none (no result: RAM network inh, EP2 antag, EP2 mod)
COc1ccc(CNC(=O)C(c2cccs2)N(Cc2ccco2)C(=O)Cc2cccs2)cc1 (configuration not stated)	RAM network inh 11
COc1ccc(NS(=O)(=O)c2cc(NC(=O)CNC(=O)c3ccc(C)s3)ccc2Cl)cc1	RAM network inh 10
COc1ccc(NC(=O)c2ccco2)cc1NC(=O)COc1ccc(C)cc1	none (no result: Rev-erbA mod, SKN-1 inh, PG9 binder, RAM network inh)
COc1ccc(Nc2ccc(S(=O)(=O)N3CCCCCC3)cc2[N+](=O)[O-])cc1	none
Clc1ccc(-c2nc3ccccc3n2OCc2ccccc2)cc1	EP2 mod 63
CN(C)c1ccc(/C=N/NC2=NS(=O)(=O)c3ccccc32)cc1	SKN-1 inh 39 (no result: RAM network inh, EP2 antag, EP2 mod)
CC(C)Nc1ncnc2ccc(Br)cc12	none
c1ccc(-c2csc(Nc3ccccn3)n2)cc1	SKN-1 inh 67 (no result: RAM network inh, EP2 antag, EP2 mod)
O=C(c1ccoc1CN1CCOCC1)N1CCC2(CC1)Nc1ccccc1-n1cccc12	none (no result: Rev-erbA mod, SKN-1 inh, PG9 binder, RAM network inh)
C=CCn1c(CCNC(=O)c2ccc(Cl)c(Cl)c2)nnc1SCCOc1ccc(OC)cc1	none (no result: PG9 binder)
CCOc1ccc(C(=O)Nc2nnc(Cc3ccc(OC)c(OC)c3)s2)cc1	none (no result: Rev-erbA mod, SKN-1 inh, PG9 binder, RAM network inh)
Cc1cc2cc3c(cc2n2c(SCC(=O)c4ccccc4)nnc12)OCO3	none (no result: Rev-erbA mod, SKN-1 inh, PG9 binder, RAM network inh)
Cc1cc(C(=O)CSc2ccc(F)cc2)cc(C)c1OC(=S)N(C)C	RAM network inh 8.8
CC(C)(C)NC(=O)CSc1nnc(NC(=O)c2ccc(Cl)cc2)s1	none (no result: Rev-erbA mod, SKN-1 inh, PG9 binder, RAM network inh)
CCN(CC)S(=O)(=O)c1ccc(-c2nnc(SCC(=O)OC(C)C)n2CC)cc1	none (no result: Rev-erbA mod, SKN-1 inh, PG9 binder, RAM network inh)
Cc1ccc(Cl)cc1N1CCN(C(=O)C2(S(=O)(=O)c3ccc(Cl)cc3)CC2)CC1	none (no result: Rev-erbA mod)
COc1cccc(NC(=O)N(Cc2ccco2)C(C)c2cccs2)c1 (configuration not stated)	none
NC(=O)[C@H]1OC(O)[C@H](O)[C@@H](O)[C@@H]1O (some centres not stated)	none (no result: SKN-1 inh, PG9 binder, RAM network inh, EP2 antag, EP2 mod)
COc1ccc(CC(=O)Nc2cc(S(=O)(=O)N3CCOCC3)ccc2N2CCOCC2)cc1	SKN-1 inh 36
c1csc(-c2noc(COc3ccc4c(c3)CCCC4)n2)c1	SKN-1 inh 38
CCCN(CCC)S(=O)(=O)c1c(C)ccc2nsnc12	none (no result: Rev-erbA mod, SKN-1 inh, PG9 binder, RAM network inh)
COc1ccc2c(c1OC)C(=O)O[C@H]2[C@H]1c2c(cc3c(c2OC)OCO3)CCN1C	EP2 mod 68 (no result: Rev-erbA mod, SKN-1 inh, PG9 binder, RAM network inh)
CCN(CC)CCN1C(=O)C(=O)/C(=C(/O)c2cnn(-c3ccccc3)c2C)C1c1ccc(C)o1 (configuration not stated)	SKN-1 inh 46
CN1CCN(CC(=O)N2c3ccccc3Sc3cc4ccccc4cc32)CC1	EP2 antag 45 (no result: Rev-erbA mod, SKN-1 inh, PG9 binder, RAM network inh)
CCc1c2c(nc3ccc(OC(=O)N4CCC(N5CCCCC5)CC4)cc13)-c1cc3c(c(=O)n1C2)COC(=O)[C@]3(O)CC	none (no result: RAM network inh)
COc1ccc2cc(C#N)c(Cl)nc2c1	none
CCOC(=O)c1c(-c2ccc(C)cc2)csc1NC(=O)C1CCCO1 (configuration not stated)	none
CSc1nnc2c3sc4nc(N5CCOCC5)c5c(c4c3ncn12)CC(C)(C)OC5	none (no result: Rev-erbA mod, SKN-1 inh, PG9 binder, RAM network inh)
Cc1c(C(=O)OCCOc2ccc(Br)cc2)sc(=S)n1C	RAM network inh 10.7
COCCCN1C(=O)C(O)=C(C(C)=O)C1c1ccc(C)cc1 (configuration not stated)	none (no result: Rev-erbA mod, SKN-1 inh, PG9 binder, RAM network inh)
CCn1c(=O)c2cc(C(=O)NCc3cccs3)sc2c2ccccc21	RAM network inh 9.9
COc1ccc(S(=O)(=O)N2CCC(C(=O)Nc3ccccc3Cl)CC2)cc1	none (no result: Rev-erbA mod, SKN-1 inh, PG9 binder, RAM network inh)
O=C(Nc1nc(-c2cc(F)ccc2F)cs1)c1ccccn1	SKN-1 inh 38
CCCNC(=O)c1nnsc1S(=O)c1ccc(Cl)cc1 (configuration not stated)	EP2 antag 69
CC(=O)Nc1ccc2c(c1)C(=O)c1ccccc1C2=O	none
NC(N)=N/N=C/c1ccc(OCc2ccc(Cl)cc2)cc1	EP2 antag 64
CCCNC(=O)N1CCn2c(nc(-c3ccc(OC)c(OC)c3)c2NC(C)(C)C)C1	none (no result: Rev-erbA mod, SKN-1 inh, PG9 binder, RAM network inh)
CCSc1nc2cc(OC)c(OC)cc2c(=O)n1CCc1ccccc1	RAM network inh 8.6
CCOc1ccc(-c2nn(-c3ccccc3)cc2/C=C(\C#N)S(=O)(=O)c2ccccc2)cc1C	SKN-1 inh 41
Cc1cccc2c(C(=O)Nc3nnc(Cc4cccc(F)c4)s3)cc(=O)[nH]c12	none (no result: Rev-erbA mod, SKN-1 inh, PG9 binder, RAM network inh)
Cc1cccc(C(=O)N(Cc2cccs2)C2CCS(=O)(=O)C2)c1 (configuration not stated)	SKN-1 inh 36 (no result: RAM network inh, EP2 antag, EP2 mod)
Cc1cc2c(s1)c1cn[nH]c(=O)c1n2Cc1ccc(F)cc1	none (no result: Rev-erbA mod, SKN-1 inh, PG9 binder, RAM network inh, EP2 antag)
O=C(Nc1cccc(S(=O)(=O)NC2=NCCCCC2)c1)c1cc(-c2ccccc2Cl)nc2ccccc12	RAM network inh 11
CN(c1ccccc1)S(=O)(=O)c1cccc(C(=O)OCC(=O)NCc2ccc3c(c2)OCO3)c1	RAM network inh 10
O=C(O)C1CC=CCC1C(=O)Nc1cccc([N+](=O)[O-])c1 (configuration not stated)	RAM network inh 9.6
O=C(CSc1nnnn1C1CCCCC1)Nc1cccc(NC(=O)c2ccco2)c1	SKN-1 inh 37
Fc1ccc(-c2cnc(-c3cccs3)o2)cc1	SKN-1 inh 92
CC(C)(C)NS(=O)(=O)c1ccc(CCC(=O)Nc2cc(Cl)ccc2Oc2ccccc2)cc1	none
COc1ccc(C(=O)NC(=S)NC2CCSC2=O)cc1 (configuration not stated)	none
O=S(=O)(O)c1cc(O)c2c(O)c(N=Nc3cccc4ccccc34)c(S(=O)(=O)O)cc2c1	EP2 antag 57 (no result: Rev-erbA mod, SKN-1 inh, PG9 binder, RAM network inh)
Cc1ccc(S(=O)(=O)N2CCC(C(=O)NCCc3ccc(S(N)(=O)=O)cc3)CC2)cc1	RAM network inh 8.9
O=C1NC(=O)N(c2cccc(Br)c2)C(=O)/C1=C/c1cccc(O)c1	none (no result: Rev-erbA mod, SKN-1 inh, PG9 binder, RAM network inh)
O=C1C(=Cc2cccnc2)C(=O)c2ccccc21	EP2 antag 42.0 (no result: Rev-erbA mod, SKN-1 inh, PG9 binder, RAM network inh)
CCCCC[C@H](O)/C=C/[C@@H]1[C@@H](CCCCCCC(=O)O)[C@@H](O)C[C@H]1O	EP2 mod 83 (no result: Rev-erbA mod, PG9 binder)
CC1CN(S(=O)(=O)c2cccc(C(=O)OCC(=O)Nc3ccc4c(c3)OCO4)c2)CC(C)O1 (configuration not stated)	SKN-1 inh 44
CCOC(=O)Cc1csc(NC(=S)NC(=O)c2ccccc2)n1	none
Cc1cc([N+](=O)[O-])nn1CCCC(=O)Nc1cc(Oc2ccc(F)cc2)cc([N+](=O)[O-])c1	RAM network inh 8.9
